The values below come from PubChem BioAssay AID1038 (National Center for Advancing Translational Sciences (NCATS), 2008).

Results filed as inconclusive are left out. The source made the active and inactive calls. Calls follow the shape of the full dose curve.

The nature of this experiment: Normal 1 Cell Viability Secondary Assay for qHTS Assay for Epigenetic Modulators. The settings on record: Normal 1 bronchial epithelial viability, MTS, 4 d. The text has this: NIH Molecular Libraries Screening Centers Network [MLSCN] NIH Chemical Genomics Center [NCGC] MLSCN Grant: 1 X01 MH079860-01 Assay Provider: Elisabeth D. Martinez, University of Texas SW Medical Center NCGC Assay Overview: This secondary assay characterizes selected actives identified in the qHTS of the Locus Derepression (LDR) assay (PubChem AID 597). The LDR assay detects the derepression of a GFP reporter that is stably integrated in a region of the genome of murine c127i mammary cells that is presumably silenced. Compounds that cause derepression of the locus to express GFP are identified by enumerating GFP positive cells using a laser-scanning microplate cytometer. […] Normal 1 cell viability was measured using Cell Titer 96 AQueous One (Promega), an assay which detects the ability of metabolically active cells to reduce a tetrazolium salt substrate (MTS), into a soluble formazan product that can be measured by colorimetry.
NCGC Assay Protocol Summary Normal 1 cells were plated in 96-well flat bottom tissue culture dishes (Corning) and grown overnight at 37 C and 5% CO2, then treated with compounds, incubated 4 days, and assayed for viability using the Cell Titer 96 AQueous One kit (Promega) according to the manufacturer's protocol. Absorbance at 490 nm and 650 nm (reference) was measured by a Spectra Max (Molecular Devices). […]

With `CN1CSC(=S)N(C)C1`, the molecule was classed as inactive.
